Experimental data: the supplement of paper PMC10849652
Targets with a hit are over-represented here; the source holds about 7,900 in all. About 0.6% of all pairs of compound and target were hits.

The targets below were run with NCC(=O)Nc1ccc(-n2nc(C(F)(F)F)cc2-c2ccc3c(ccc4ccccc43)c2)cc1 (assay: log2 fold change, soluble protein after heating vs DMSO (PISA); higher = thermal stabilisation; K562 cells, 10 uM, 30 min; active = over 0.2 and 3.5 SD of the protein, either way, in both replicates (recomputed)).
Outline: (§1)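 Aliquots of K562 cells (2×10^6 cells/mL) treated with 10 μM compound for 30 min were heated for 3 min over 48°C-58°C. After pooling and extraction in PBS with 0.5% NP-40 at 4°C, soluble protein from a 21,000xg, 90 min spin was quantified by TMTpro 16plex LC-MS/MS with channel sums equalised. Thermal stability is expressed against control samples, from duplicates, as a log2 fold change.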

Sequence of UniProt Q9UKU0 (Q9UKU0 whole entry, looked up): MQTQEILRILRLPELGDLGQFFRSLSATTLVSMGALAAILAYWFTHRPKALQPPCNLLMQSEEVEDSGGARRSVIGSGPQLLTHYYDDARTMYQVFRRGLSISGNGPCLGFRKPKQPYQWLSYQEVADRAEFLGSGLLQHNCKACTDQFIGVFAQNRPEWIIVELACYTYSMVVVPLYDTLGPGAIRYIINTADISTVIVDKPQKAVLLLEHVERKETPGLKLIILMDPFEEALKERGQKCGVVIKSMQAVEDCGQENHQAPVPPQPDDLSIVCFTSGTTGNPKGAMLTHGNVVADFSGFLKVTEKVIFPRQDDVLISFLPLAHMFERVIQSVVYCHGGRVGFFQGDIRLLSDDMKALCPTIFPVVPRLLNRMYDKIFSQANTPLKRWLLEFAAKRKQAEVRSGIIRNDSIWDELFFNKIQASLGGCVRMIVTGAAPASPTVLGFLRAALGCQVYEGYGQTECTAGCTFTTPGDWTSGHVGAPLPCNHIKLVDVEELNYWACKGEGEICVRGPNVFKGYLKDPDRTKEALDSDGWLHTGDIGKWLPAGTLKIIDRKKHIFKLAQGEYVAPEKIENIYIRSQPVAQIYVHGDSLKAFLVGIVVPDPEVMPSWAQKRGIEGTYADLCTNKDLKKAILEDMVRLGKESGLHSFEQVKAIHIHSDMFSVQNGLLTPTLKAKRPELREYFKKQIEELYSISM
Sequence of UniProt Q99758 (Q99758 whole entry, looked up): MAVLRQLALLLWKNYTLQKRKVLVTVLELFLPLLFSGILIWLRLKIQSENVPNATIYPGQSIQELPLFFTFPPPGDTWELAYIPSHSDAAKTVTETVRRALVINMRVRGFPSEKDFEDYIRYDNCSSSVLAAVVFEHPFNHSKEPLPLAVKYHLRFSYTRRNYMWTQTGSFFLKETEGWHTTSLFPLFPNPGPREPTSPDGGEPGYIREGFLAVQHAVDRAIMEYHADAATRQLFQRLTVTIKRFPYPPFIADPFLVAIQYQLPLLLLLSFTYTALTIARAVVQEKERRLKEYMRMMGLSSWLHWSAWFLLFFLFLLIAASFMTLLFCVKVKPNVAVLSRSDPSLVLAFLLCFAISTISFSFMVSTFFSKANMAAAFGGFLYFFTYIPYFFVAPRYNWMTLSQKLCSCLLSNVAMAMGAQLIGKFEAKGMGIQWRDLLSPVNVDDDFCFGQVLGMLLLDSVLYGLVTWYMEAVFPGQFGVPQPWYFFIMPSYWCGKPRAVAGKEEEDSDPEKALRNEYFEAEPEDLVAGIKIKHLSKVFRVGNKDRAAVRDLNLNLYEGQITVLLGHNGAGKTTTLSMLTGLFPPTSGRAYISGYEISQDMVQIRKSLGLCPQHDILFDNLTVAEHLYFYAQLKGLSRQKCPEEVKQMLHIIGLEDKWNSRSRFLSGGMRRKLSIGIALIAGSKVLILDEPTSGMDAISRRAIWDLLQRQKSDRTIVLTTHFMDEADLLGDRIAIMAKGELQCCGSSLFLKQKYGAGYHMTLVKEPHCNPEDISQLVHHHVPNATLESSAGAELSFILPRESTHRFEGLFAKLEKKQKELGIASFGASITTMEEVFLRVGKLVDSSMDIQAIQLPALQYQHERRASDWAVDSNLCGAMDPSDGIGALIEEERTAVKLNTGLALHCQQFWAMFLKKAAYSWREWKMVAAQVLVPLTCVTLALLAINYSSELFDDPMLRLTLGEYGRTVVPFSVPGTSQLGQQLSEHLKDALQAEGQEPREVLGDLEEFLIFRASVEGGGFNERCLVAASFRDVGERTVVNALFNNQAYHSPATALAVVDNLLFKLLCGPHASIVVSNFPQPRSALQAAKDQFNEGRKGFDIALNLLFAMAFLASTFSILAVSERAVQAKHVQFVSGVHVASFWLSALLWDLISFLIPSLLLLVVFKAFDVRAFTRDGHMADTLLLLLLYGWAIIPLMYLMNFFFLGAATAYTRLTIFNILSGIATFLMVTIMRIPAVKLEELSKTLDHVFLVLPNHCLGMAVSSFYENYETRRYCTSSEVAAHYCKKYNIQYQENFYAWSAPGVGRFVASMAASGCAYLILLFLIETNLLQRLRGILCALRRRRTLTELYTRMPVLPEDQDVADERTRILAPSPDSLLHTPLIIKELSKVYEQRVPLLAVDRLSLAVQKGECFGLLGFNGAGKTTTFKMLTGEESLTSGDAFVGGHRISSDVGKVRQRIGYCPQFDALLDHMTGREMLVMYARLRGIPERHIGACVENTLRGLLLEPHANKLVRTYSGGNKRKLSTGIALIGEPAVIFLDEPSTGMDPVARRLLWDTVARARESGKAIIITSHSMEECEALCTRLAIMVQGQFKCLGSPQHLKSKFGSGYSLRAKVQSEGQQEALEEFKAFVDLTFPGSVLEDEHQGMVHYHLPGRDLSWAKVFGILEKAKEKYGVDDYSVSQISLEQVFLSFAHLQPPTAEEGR
Sequence of UniProt P15056 (P15056 whole entry, looked up): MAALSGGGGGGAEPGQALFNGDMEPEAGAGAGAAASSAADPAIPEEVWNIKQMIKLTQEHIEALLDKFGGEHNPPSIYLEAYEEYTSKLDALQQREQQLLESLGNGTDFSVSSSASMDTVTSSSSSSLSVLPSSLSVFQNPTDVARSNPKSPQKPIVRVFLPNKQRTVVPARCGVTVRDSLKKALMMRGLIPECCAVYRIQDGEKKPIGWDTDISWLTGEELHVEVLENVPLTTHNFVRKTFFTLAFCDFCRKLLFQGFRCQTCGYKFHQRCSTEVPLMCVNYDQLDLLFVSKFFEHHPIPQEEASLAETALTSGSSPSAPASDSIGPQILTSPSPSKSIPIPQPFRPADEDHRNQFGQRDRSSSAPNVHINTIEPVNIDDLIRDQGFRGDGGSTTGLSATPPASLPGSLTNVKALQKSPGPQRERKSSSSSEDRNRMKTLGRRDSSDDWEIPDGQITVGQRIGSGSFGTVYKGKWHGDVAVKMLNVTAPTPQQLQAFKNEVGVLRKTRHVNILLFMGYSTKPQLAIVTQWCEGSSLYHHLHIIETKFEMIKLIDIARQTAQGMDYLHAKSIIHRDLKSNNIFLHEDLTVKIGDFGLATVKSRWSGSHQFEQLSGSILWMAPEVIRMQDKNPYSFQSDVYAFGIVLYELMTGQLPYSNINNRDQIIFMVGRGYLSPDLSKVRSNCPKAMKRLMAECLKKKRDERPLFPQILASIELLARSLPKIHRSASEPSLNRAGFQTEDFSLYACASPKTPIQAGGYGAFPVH
Sequence of UniProt P25440 (P25440 whole entry, looked up): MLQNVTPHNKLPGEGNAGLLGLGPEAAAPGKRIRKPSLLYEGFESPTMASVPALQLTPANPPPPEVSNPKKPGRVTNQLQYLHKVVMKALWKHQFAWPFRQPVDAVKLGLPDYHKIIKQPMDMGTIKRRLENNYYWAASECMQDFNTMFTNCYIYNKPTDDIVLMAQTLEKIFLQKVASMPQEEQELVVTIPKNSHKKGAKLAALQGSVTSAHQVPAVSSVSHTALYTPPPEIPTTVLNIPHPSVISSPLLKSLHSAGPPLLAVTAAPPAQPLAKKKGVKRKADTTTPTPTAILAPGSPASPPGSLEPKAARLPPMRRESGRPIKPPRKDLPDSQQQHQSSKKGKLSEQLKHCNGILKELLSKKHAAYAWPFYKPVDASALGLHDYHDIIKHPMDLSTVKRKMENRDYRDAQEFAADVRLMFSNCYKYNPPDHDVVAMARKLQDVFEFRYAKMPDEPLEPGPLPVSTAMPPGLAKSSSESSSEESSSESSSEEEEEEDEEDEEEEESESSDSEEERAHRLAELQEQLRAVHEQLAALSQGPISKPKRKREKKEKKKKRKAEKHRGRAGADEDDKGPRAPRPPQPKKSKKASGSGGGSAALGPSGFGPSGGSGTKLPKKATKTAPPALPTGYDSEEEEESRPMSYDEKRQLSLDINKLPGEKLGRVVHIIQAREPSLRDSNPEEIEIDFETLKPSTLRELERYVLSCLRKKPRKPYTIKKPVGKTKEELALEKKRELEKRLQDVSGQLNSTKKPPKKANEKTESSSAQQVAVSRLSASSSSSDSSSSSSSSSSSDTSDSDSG
Sequence of UniProt Q8N5I2 (Q8N5I2 whole entry, looked up): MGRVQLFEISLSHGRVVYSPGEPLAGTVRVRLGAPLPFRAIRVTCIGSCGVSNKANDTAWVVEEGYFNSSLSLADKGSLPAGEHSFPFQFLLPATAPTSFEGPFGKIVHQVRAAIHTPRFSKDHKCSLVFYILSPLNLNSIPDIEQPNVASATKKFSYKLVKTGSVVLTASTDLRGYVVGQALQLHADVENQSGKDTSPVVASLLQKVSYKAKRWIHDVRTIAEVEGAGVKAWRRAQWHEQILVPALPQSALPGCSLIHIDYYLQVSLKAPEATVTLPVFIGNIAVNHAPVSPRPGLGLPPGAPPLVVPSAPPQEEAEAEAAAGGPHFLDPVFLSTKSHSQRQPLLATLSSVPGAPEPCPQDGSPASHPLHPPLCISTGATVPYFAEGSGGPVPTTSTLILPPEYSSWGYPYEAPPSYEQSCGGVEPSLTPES
Sequence of UniProt P54922 (P54922 whole entry, looked up): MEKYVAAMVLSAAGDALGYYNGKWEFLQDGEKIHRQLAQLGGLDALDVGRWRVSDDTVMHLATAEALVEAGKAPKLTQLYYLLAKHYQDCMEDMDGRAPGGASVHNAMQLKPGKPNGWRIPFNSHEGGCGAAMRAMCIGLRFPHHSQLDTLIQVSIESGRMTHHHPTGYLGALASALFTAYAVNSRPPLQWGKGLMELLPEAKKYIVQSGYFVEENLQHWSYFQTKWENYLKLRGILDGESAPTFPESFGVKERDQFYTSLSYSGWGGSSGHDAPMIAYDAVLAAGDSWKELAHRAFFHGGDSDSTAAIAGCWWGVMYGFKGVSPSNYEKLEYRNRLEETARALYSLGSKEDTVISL
Sequence of UniProt Q96F25 (Q96F25 whole entry, looked up): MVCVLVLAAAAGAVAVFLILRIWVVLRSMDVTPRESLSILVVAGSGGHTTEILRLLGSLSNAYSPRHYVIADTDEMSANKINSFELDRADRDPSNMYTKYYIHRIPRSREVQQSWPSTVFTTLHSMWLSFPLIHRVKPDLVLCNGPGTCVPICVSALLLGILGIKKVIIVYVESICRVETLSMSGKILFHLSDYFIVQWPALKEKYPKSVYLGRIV

Row | Target | log2 fold change
1 | AUNIP isoform 2 (UniProt Q9H7T9) | 0.073 (inactive)
2 | ARMC8 isoform 6 (UniProt Q8IUR7) | 0.025 (inactive)
3 | BRIP1 (UniProt Q9BX63) | -0.099 (inactive)
4 | ADPRH (UniProt P54922) | -0.623 (active)
5 | AUH (UniProt Q13825) | 0.103 (inactive)
6 | ARRDC1 (UniProt Q8N5I2) | 0.057 (inactive)
7 | ARHGAP25 isoform 4 (UniProt P42331) | -0.127 (inactive)
8 | BSCL2 isoform 4 (UniProt Q96G97) | 0.007 (inactive)
9 | ACTR3B (UniProt Q9P1U1) | -0.217 (inactive)
10 | BRD8 isoform 2 (UniProt Q9H0E9) | -0.13 (inactive)
11 | ANGEL1 (UniProt Q9UNK9) | -0.004 (inactive)
12 | AIF1 (UniProt P55008) | 0.021 (inactive)
13 | ATXN3 isoform 1 (UniProt P54252) | -0.019 (inactive)
14 | ABCA3 (UniProt Q99758) | -0.196 (inactive)
15 | BRD2 isoform 2 (UniProt P25440) | -0.112 (inactive)
16 | ADAM15 (UniProt Q13444) | -0.024 (inactive)
17 | ABHD11 (UniProt Q8NFV4) | 0.016 (inactive)
18 | AASDH (UniProt Q4L235) | -0.166 (inactive)
19 | ALG14 (UniProt Q96F25) | -0.081 (inactive)
20 | AZI2 (UniProt Q9H6S1) | -0.152 (inactive)
21 | ACSL6 isoform 1 (UniProt Q9UKU0) | -0.174 (inactive)
22 | BRAF (UniProt P15056) | -0.046 (inactive)
23 | ALDH2 isoform 2 (UniProt P05091) | -0.351 (inactive)

Each target was assayed with Nc1ccccc1NC(=O)c1ccc(CNC(=O)OCc2cccnc2)cc1 [entinostat] in the same assay as above.
Outline: as §1

Row | Target | log2 fold change
24 | AUNIP isoform 2 (UniProt Q9H7T9) | 0.003 (inactive)
25 | BRIP1 (UniProt Q9BX63) | 0.001 (inactive)
26 | ADPRH (UniProt P54922) | -0.034 (inactive)
27 | ARRDC1 (UniProt Q8N5I2) | 0.075 (inactive)
28 | BRD8 isoform 2 (UniProt Q9H0E9) | 0.039 (inactive)
29 | ADD2 isoform 9 (UniProt P35612) | -0.052 (inactive)
30 | AIF1 (UniProt P55008) | -0.105 (inactive)
31 | ABCA3 (UniProt Q99758) | -0.064 (inactive)
32 | BAIAP2 isoform 4 (UniProt Q9UQB8) | -0.095 (inactive)
33 | ATXN7L3 isoform 2 (UniProt Q14CW9) | -0.346 (inactive)
34 | BRD2 isoform 2 (UniProt P25440) | -0.159 (inactive)
35 | ADAM15 (UniProt Q13444) | 0.085 (inactive)
36 | AKNA (UniProt Q7Z591) | 1.72 (active)
37 | ABCA4 (UniProt P78363) | 0.002 (inactive)
38 | AASDH (UniProt Q4L235) | 0.007 (inactive)
39 | AGAP3 isoform 4 (UniProt Q96P47) | 0.021 (inactive)
40 | ARFIP1 isoform 2 (UniProt P53367) | 0.012 (inactive)
41 | AZI2 (UniProt Q9H6S1) | 0.041 (inactive)
42 | ACSL6 isoform 1 (UniProt Q9UKU0) | -0.056 (inactive)
43 | BRAF (UniProt P15056) | 0.009 (inactive)
44 | ALDH2 isoform 2 (UniProt P05091) | -0.14 (inactive)

These targets were tested with O=C(CCCCCCC(=O)Nc1ccccc1)NO [vorinostat] in the same assay as above.
Outline: as §1

Row | Target | log2 fold change
45 | BRIP1 (UniProt Q9BX63) | -0.025 (inactive)
46 | ADPRH (UniProt P54922) | -0.039 (inactive)
47 | AUH (UniProt Q13825) | 0.018 (inactive)
48 | ARRDC1 (UniProt Q8N5I2) | -0.086 (inactive)
49 | ARHGAP25 isoform 4 (UniProt P42331) | -0.099 (inactive)
50 | BSCL2 isoform 4 (UniProt Q96G97) | 0.074 (inactive)
51 | ACTR3B (UniProt Q9P1U1) | -0.067 (inactive)
52 | BRD8 isoform 2 (UniProt Q9H0E9) | -0.092 (inactive)
53 | BRMS1 (UniProt Q9HCU9) | -0.053 (inactive)
54 | ATXN3 isoform 1 (UniProt P54252) | -0.003 (inactive)
55 | ABCA3 (UniProt Q99758) | 0.02 (inactive)
56 | BRD2 isoform 2 (UniProt P25440) | -0.214 (inactive)
57 | ADAM15 (UniProt Q13444) | 0.092 (inactive)
58 | ABCA4 (UniProt P78363) | 0.124 (inactive)
59 | ABHD11 (UniProt Q8NFV4) | -0.042 (inactive)
60 | AASDH (UniProt Q4L235) | 0.051 (inactive)
61 | ADD1 isoform 4 (UniProt P35611) | 0.05 (inactive)
62 | ALG14 (UniProt Q96F25) | 0.29 (inactive)
63 | ARFIP1 isoform 2 (UniProt P53367) | 0.331 (inactive)
64 | BAP18 isoform 3 (UniProt Q8IXM2) | 0.192 (inactive)
65 | ACSL6 isoform 1 (UniProt Q9UKU0) | 0.048 (inactive)
66 | BRAF (UniProt P15056) | 0.012 (inactive)
67 | ALDH2 isoform 2 (UniProt P05091) | 0.083 (inactive)
